{"source": "the supplement of paper PMC8728848", "assay_in_all_cases": "glycan array binding signal (z-score within array); higher = stronger binding", "conditions_in_all_cases": "glycan notation: IUPAC condensed, linker removed", "key": {"[1]": {"biological_target": "Fuc(a1-2)Gal(b1-3)GlcNAc(b1-3)GalNAc", "procedure,_shortened": "(§1)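 The binding signal is a Z-score computed within each array and averaged over linkers. Arrays of the same protein sequence at different concentrations or buffers were also averaged together. Data originate from 3228 arrays in the Consortium for Functional Glycomics database, kept only where the protein sequence was available.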"}, "[2]": {"biological_target": "Fuc(a1-2)Gal(b1-4)[Fuc(a1-3)]GlcNAc(b1-2)[Fuc(a1-2)Gal(b1-4)[Fuc(a1-3)]GlcNAc(b1-4)]Man(a1-3)[Fuc(a1-2)Gal(b1-4)[Fuc(a1-3)]GlcNAc(b1-2)Man(a1-6)]Man(b1-4)GlcNAc(b1-4)GlcNAc", "procedure,_shortened": "as §1"}, "[3]": {"biological_target": "Fuc(a1-2)Gal6S(b1-3)GlcNAc6S", "procedure,_shortened": "as §1"}, "[4]": {"biological_target": "Fuc(a1-2)[Gal(a1-3)]Gal(b1-4)GlcNAc", "procedure,_shortened": "as §1"}, "[5]": {"biological_target": "Fuc(a1-3)[Gal(b1-4)]GlcNAc(b1-2)Man(a1-3)[Fuc(a1-3)[Gal(b1-4)]GlcNAc(b1-2)Man(a1-6)]Man(b1-4)GlcNAc(b1-4)GlcNAc", "procedure,_shortened": "as §1"}, "[6]": {"biological_target": "Fuc(a1-3)[Gal(b1-4)]GlcNAc(b1-4)Gal(b1-4)[Fuc(a1-3)]GlcNAc", "procedure,_shortened": "as §1"}, "[7]": {"biological_target": "Fuc(a1-3)[GalNAc3S(b1-4)]GlcNAc", "procedure,_shortened": "as §1"}, "Fuc(a1-4)GlcNAc": {"biological_target": "Fuc(a1-4)GlcNAc", "procedure,_shortened": "as §1"}, "[8]": {"biological_target": "Gal(a1-3)Gal(b1-3)GlcNAc(b1-6)GalNAc", "procedure,_shortened": "as §1"}, "[9]": {"biological_target": "Gal(a1-4)Gal(b1-4)GlcNAc(b1-2)Man(a1-3)[Gal(a1-4)Gal(b1-4)GlcNAc(b1-2)Man(a1-6)]Man(b1-4)GlcNAc(b1-4)GlcNAc", "procedure,_shortened": "as §1"}, "[10]": {"biological_target": "Gal(b1-3)Gal(b1-4)GlcNAc(b1-2)Man(a1-3)[Gal(b1-3)Gal(b1-4)GlcNAc(b1-2)Man(a1-6)]Man(b1-4)GlcNAc(b1-4)GlcNAc", "procedure,_shortened": "as §1"}, "[11]": {"biological_target": "Gal(b1-3)GalNAc(b1-4)[Neu5Ac(a2-3)]Gal(b1-4)Glc", "procedure,_shortened": "as §1"}, "[12]": {"biological_target": "Gal(b1-3)GlcNAc(b1-2)Man(a1-3)[GlcNAc(b1-4)][Gal(b1-3)GlcNAc(b1-2)Man(a1-6)]Man(b1-4)GlcNAc(b1-4)GlcNAc", "procedure,_shortened": "as §1"}, "[13]": {"biological_target": "Gal(b1-3)[Fuc(a1-4)]GlcNAc", "procedure,_shortened": "as §1"}, "[14]": {"biological_target": "Gal(b1-3)[Fuc(a1-4)]GlcNAc(b1-3)Gal(b1-4)GlcNAc", "procedure,_shortened": "as §1"}, "[15]": {"biological_target": "Gal(b1-3)[Fuc(a1-4)]GlcNAc(b1-3)Gal(b1-4)[Fuc(a1-3)]GlcNAc", "procedure,_shortened": "as §1"}, "[16]": {"biological_target": "Gal(b1-3)[Neu5Ac(a2-6)]GlcNAc(b1-6)Gal(b1-4)Glc", "procedure,_shortened": "as §1"}, "[17]": {"biological_target": "Gal(b1-4)GlcNAc(b1-2)Man(a1-3)[Gal(b1-4)GlcNAc(b1-2)][GlcNAc(b1-4)]Man(b1-4)GlcNAc(b1-4)GlcNAc", "procedure,_shortened": "as §1"}, "[18]": {"biological_target": "Gal(b1-4)GlcNAc(b1-2)[Gal(b1-4)GlcNAc(b1-4)]Man(a1-3)[Gal(b1-4)GlcNAc(b1-2)Man(a1-6)]Man(b1-4)GlcNAc(b1-4)GlcNAc", "procedure,_shortened": "as §1"}, "[19]": {"biological_target": "Gal(b1-4)GlcNAc(b1-2)[Gal(b1-4)GlcNAc(b1-6)]Man(a1-6)[GlcNAc(b1-4)][Gal(b1-4)GlcNAc(b1-2)Man(a1-3)]Man(b1-4)GlcNAc(b1-4)GlcNAc", "procedure,_shortened": "as §1"}, "[20]": {"biological_target": "Gal(b1-4)GlcNAc(b1-6)Gal(b1-4)GlcNAc", "procedure,_shortened": "as §1"}, "[21]": {"biological_target": "Gal(b1-4)GlcNAc(b1-6)[Gal(b1-3)]GalNAc", "procedure,_shortened": "as §1"}, "Gal(b1-4)GlcNAc6P": {"biological_target": "Gal(b1-4)GlcNAc6P", "procedure,_shortened": "as §1"}, "Gal6S(b1-4)Glc6S": {"biological_target": "Gal6S(b1-4)Glc6S", "procedure,_shortened": "as §1"}, "GlcA(b1-3)Gal": {"biological_target": "GlcA(b1-3)Gal", "procedure,_shortened": "as §1"}, "[22]": {"biological_target": "GlcNAc(b1-2)Man(a1-3)[GlcNAc(b1-4)][GlcNAc(b1-2)Man(a1-6)]Man(b1-4)GlcNAc(b1-4)GlcNAc", "procedure,_shortened": "as §1"}, "[23]": {"biological_target": "GlcNAc(b1-2)[GlcNAc(b1-6)]Man(a1-6)[GlcNAc(b1-2)Man(a1-3)][GlcNAc(b1-4)]Man(b1-4)GlcNAc(b1-4)GlcNAc", "procedure,_shortened": "as §1"}, "[24]": {"biological_target": "GlcNAc(b1-3)[GlcNAc(b1-4)][GlcNAc(b1-6)]GlcNAc", "procedure,_shortened": "as §1"}, "GlcNAc3Prop(b1-4)GlcNAc": {"biological_target": "GlcNAc3Prop(b1-4)GlcNAc", "procedure,_shortened": "as §1"}, "Man(a1-2)Man(a1-3)Man": {"biological_target": "Man(a1-2)Man(a1-3)Man", "procedure,_shortened": "as §1"}, "[25]": {"biological_target": "Man(a1-2)Man(a1-3)[Man(a1-2)Man(a1-6)]Man", "procedure,_shortened": "as §1"}, "[26]": {"biological_target": "Man(a1-2)Man(a1-3)[Man(a1-6)]Man(a1-6)[Man(a1-2)Man(a1-3)]Man(b1-4)GlcNAc(b1-4)GlcNAc", "procedure,_shortened": "as §1"}, "[27]": {"biological_target": "Neu5Ac(a2-3)Gal(b1-4)GlcNAc(b1-2)Man", "procedure,_shortened": "as §1"}, "[28]": {"biological_target": "Neu5Ac(a2-3)Gal(b1-4)GlcNAc(b1-3)[Neu5Ac(a2-3)Gal(b1-4)GlcNAc(b1-6)]GalNAc", "procedure,_shortened": "as §1"}, "[29]": {"biological_target": "Neu5Ac(a2-6)Gal(b1-4)GlcNAc(b1-2)Man(a1-3)Man(b1-4)GlcNAc(b1-4)GlcNAc", "procedure,_shortened": "as §1"}, "[30]": {"biological_target": "Neu5Ac(a2-6)Gal(b1-4)GlcNAc(b1-2)Man(a1-3)[GlcNAc(b1-2)Man(a1-6)]Man(b1-4)GlcNAc(b1-4)GlcNAc", "procedure,_shortened": "as §1"}, "[31]": {"biological_target": "Neu5Ac(a2-6)Gal(b1-4)GlcNAc(b1-2)Man(a1-3)[Man(a1-6)]Man(b1-4)GlcNAc(b1-4)GlcNAc", "procedure,_shortened": "as §1"}, "[32]": {"biological_target": "Neu5Ac(a2-6)Gal(b1-4)GlcNAc(b1-2)Man(a1-3)[Neu5Ac(a2-6)Gal(b1-4)GlcNAc(b1-2)Man(a1-6)]Man(b1-4)GlcNAc(b1-4)GlcNAc", "procedure,_shortened": "as §1"}, "[33]": {"biological_target": "Neu5Ac(a2-6)Gal(b1-4)GlcNAc(b1-2)Man(a1-3)[Neu5Ac(a2-6)Gal(b1-4)GlcNAc(b1-2)Man(a1-6)]Man(b1-4)GlcNAc(b1-4)[Fuc(a1-6)]GlcNAc", "procedure,_shortened": "as §1"}, "[34]": {"biological_target": "Neu5Ac(a2-6)Gal(b1-4)GlcNAc(b1-2)Man(a1-6)[Gal(b1-4)GlcNAc(b1-2)Man(a1-3)]Man(b1-4)GlcNAc(b1-4)GlcNAc", "procedure,_shortened": "as §1"}, "[35]": {"biological_target": "Neu5Ac(a2-6)Gal(b1-4)GlcNAc(b1-3)[Neu5Ac(a2-6)Gal(b1-4)GlcNAc(b1-6)]GalNAc", "procedure,_shortened": "as §1"}, "[36]": {"biological_target": "Neu5Gc(a2-6)Gal(b1-4)GlcNAc", "procedure,_shortened": "as §1"}}, "note": "This excerpt belongs to a sample that is enriched for the strongest signals.", "data": [{"binder": "Calsepa (Calystegia sepium), P93114 (protein) MAVPMDTISGPWGNNGGNFWSFRPVNKINQIVISYGGGGNNPIALTFSSTKADGSKDTITVGGGGPDSITGTEMVNIGTDEYLTGISGTFGIYLDNNVLRSITFTTNLKAHGPYGQKVGTPFSSANVVGNEIVGFLGRSGYYVDAIGTYNRHK", "values": [{"measurement": "glycan array binding signal (z-score)", "setting": "[1]", "result": -0.268}, {"measurement": "glycan array binding signal (z-score)", "setting": "[2]", "result": -0.257}, {"measurement": "glycan array binding signal (z-score)", "setting": "[3]", "result": -0.26}, {"measurement": "glycan array binding signal (z-score)", "setting": "[4]", "result": -0.249}, {"measurement": "glycan array binding signal (z-score)", "setting": "[5]", "result": -0.082}, {"measurement": "glycan array binding signal (z-score)", "setting": "[6]", "result": -0.253}, {"measurement": "glycan array binding signal (z-score)", "setting": "[7]", "result": -0.265}, {"measurement": "glycan array binding signal (z-score)", "setting": "Fuc(a1-4)GlcNAc", "result": -0.244}, {"measurement": "glycan array binding signal (z-score)", "setting": "[8]", "result": -0.269}, {"measurement": "glycan array binding signal (z-score)", "setting": "[9]", "result": 3.47}, {"measurement": "glycan array binding signal (z-score)", "setting": "[10]", "result": 3.79}, {"measurement": "glycan array binding signal (z-score)", "setting": "[11]", "result": -0.253}, {"measurement": "glycan array binding signal (z-score)", "setting": "[12]", "result": 4.21}, {"measurement": "glycan array binding signal (z-score)", "setting": "[13]", "result": -0.25}, {"measurement": "glycan array binding signal (z-score)", "setting": "[14]", "result": -0.252}, {"measurement": "glycan array binding signal (z-score)", "setting": "[15]", "result": -0.253}, {"measurement": "glycan array binding signal (z-score)", "setting": "[16]", "result": -0.248}, {"measurement": "glycan array binding signal (z-score)", "setting": "[17]", "result": 5.25}, {"measurement": "glycan array binding signal (z-score)", "setting": "[18]", "result": -0.045}, {"measurement": "glycan array binding signal (z-score)", "setting": "[19]", "result": 3.71}, {"measurement": "glycan array binding signal (z-score)", "setting": "[20]", "result": -0.251}, {"measurement": "glycan array binding signal (z-score)", "setting": "[21]", "result": -0.249}, {"measurement": "glycan array binding signal (z-score)", "setting": "Gal(b1-4)GlcNAc6P", "result": -0.27}, {"measurement": "glycan array binding signal (z-score)", "setting": "Gal6S(b1-4)Glc6S", "result": -0.237}, {"measurement": "glycan array binding signal (z-score)", "setting": "GlcA(b1-3)Gal", "result": -0.244}, {"measurement": "glycan array binding signal (z-score)", "setting": "[22]", "result": 5}, {"measurement": "glycan array binding signal (z-score)", "setting": "[23]", "result": 5.82}, {"measurement": "glycan array binding signal (z-score)", "setting": "[24]", "result": -0.241}, {"measurement": "glycan array binding signal (z-score)", "setting": "GlcNAc3Prop(b1-4)GlcNAc", "result": -0.246}, {"measurement": "glycan array binding signal (z-score)", "setting": "Man(a1-2)Man(a1-3)Man", "result": -0.248}, {"measurement": "glycan array binding signal (z-score)", "setting": "[25]", "result": -0.251}, {"measurement": "glycan array binding signal (z-score)", "setting": "[26]", "result": -0.239}, {"measurement": "glycan array binding signal (z-score)", "setting": "[27]", "result": -0.255}, {"measurement": "glycan array binding signal (z-score)", "setting": "[28]", "result": -0.273}, {"measurement": "glycan array binding signal (z-score)", "setting": "[29]", "result": 6.79}, {"measurement": "glycan array binding signal (z-score)", "setting": "[30]", "result": 3.81}, {"measurement": "glycan array binding signal (z-score)", "setting": "[31]", "result": 3.86}, {"measurement": "glycan array binding signal (z-score)", "setting": "[32]", "result": 4.29}, {"measurement": "glycan array binding signal (z-score)", "setting": "[33]", "result": 0.514}, {"measurement": "glycan array binding signal (z-score)", "setting": "[34]", "result": 4.01}, {"measurement": "glycan array binding signal (z-score)", "setting": "[35]", "result": -0.274}, {"measurement": "glycan array binding signal (z-score)", "setting": "[36]", "result": -0.247}]}]}
